This note sets out measurements from the antibiotic and cytotoxicity screens of Wong et al. (2023).

Hit rate of the full screen: of about 39,000 compounds, about 1,500 (3.8%) were called active. The entries come from a sample that favours actives as a whole.

The assay has as its system HSkMC (human skeletal muscle cells). Nature of the assay: cytotoxicity call (relative viability < 0.9). Conditions: 10 µM.
Take `N#C[C@@H]1N[C@H](CO)[C@H]1c1ccccc1`: the cytotoxicity call is “inactive”.

As for `CC(C)CC#Cc1ccc2c(c1)O[C@@H](CN(C)C(=O)Cc1ccccn1)[C@@H](C)CN([C@H](C)CO)S2(=O)=O`, the cytotoxicity call is “inactive”.

In the case of `CCSc1nnc2c(=O)[nH]c(=O)[nH]c2n1`, the cytotoxicity call was “inactive”.

With `C[C@@H]1CN([C@H](C)CO)C(=O)c2cc(NS(=O)(=O)c3ccc(F)cc3)ccc2O[C@@H]1CN(C)Cc1ccc(Cl)c(Cl)c1`, the cytotoxicity call was “inactive”.

On to `Cc1oc(C(C)(C)C)cc1C(=O)Nc1ccc(C(C)C)cc1`, for which the cytotoxicity call is “inactive”.

As to `O=C(C[C@@H]1C[C@@H]2c3cc(NS(=O)(=O)c4ccc(F)cc4)ccc3O[C@@H]2[C@H](CO)O1)NCCN1CCCCC1`, the cytotoxicity call is “inactive”.

For the compound `COc1ccc(NC(=O)N(C)C[C@@H]2Oc3c(NC(=O)c4cc(C)nn4C)cccc3C(=O)N([C@H](C)CO)C[C@H]2C)cc1`, the cytotoxicity call is “inactive”.

As for `Cc1noc(C)c1S(=O)(=O)Nc1ccc2c(c1)C(=O)N([C@H](C)CO)C[C@H](C)[C@@H](CN(C)S(=O)(=O)c1ccc(F)cc1)O2`, the cytotoxicity call was “inactive”.

For `COc1ccccc1C#Cc1ccc2c(c1)O[C@@H](CN(C)Cc1cncnc1)[C@H](C)CN([C@H](C)CO)S2(=O)=O`, the cytotoxicity call is “active”.

In the case of `C[C@@H]1CCCCO[C@@H](CN(C)Cc2ccc(Cl)c(Cl)c2)[C@@H](C)CN([C@@H](C)CO)C(=O)c2cc(NS(=O)(=O)c3cn(C)cn3)ccc2O1`, the cytotoxicity call was “inactive”.

As to `CCCC(=O)Nc1ccc2c(c1)OC[C@@H](C)N(C(=O)Cc1ccccn1)C[C@@H](C)[C@H](OC)CN(C)C2=O`, the cytotoxicity call is “inactive”.

As for `C[C@@H]1CN([C@@H](C)CO)C(=O)c2cc(NC(=O)CCN3CCOCC3)ccc2O[C@@H]1CN(C)C(=O)Nc1ccc2c(c1)OCO2`, the cytotoxicity call was “inactive”.

In the case of `C[C@H]1CN([C@@H](C)CO)C(=O)Cc2cc(NC(=O)c3ccncc3)ccc2O[C@@H]1CN(C)S(=O)(=O)c1cn(C)cn1`, the cytotoxicity call was “inactive”.

Consider `COc1ccc2c3c(n(c2c1)C)[C@H](CO)N(C[C@]13CCN(CC1)C(=O)CN(C)C)S(=O)(=O)C`, for which the cytotoxicity call was “inactive”.

Take `C[C@H](CO)N1C[C@H](C)[C@@H](CN(C)S(=O)(=O)c2cccs2)OCCCC[C@H](C)Oc2ccc(NS(=O)(=O)c3ccc(Cl)cc3)cc2C1=O`: the cytotoxicity call was “inactive”.

On to `C[C@@H]1CCCCO[C@H](CN(C)CC2CCCCC2)[C@H](C)CN([C@@H](C)CO)C(=O)c2cc(NC(=O)Nc3ccc(C(F)(F)F)cc3)ccc2O1`, for which the cytotoxicity call is “active”.

Take `C[C@H](CO)N1C[C@H](C)[C@H](CN(C)Cc2ccc(C(F)(F)F)cc2)Oc2ccc(NC(=O)C3CCCCC3)cc2C1=O`: the cytotoxicity call was “inactive”.

Regarding `C[C@H]1CN([C@@H](C)CO)C(=O)c2cccc(NC(=O)Nc3ccc4c(c3)OCO4)c2O[C@@H]1CN(C)Cc1ccc(Cl)c(Cl)c1`, the cytotoxicity call was “inactive”.

For `C[C@H]1CN([C@@H](C)CO)C(=O)Cc2cc(NC(=O)C3CCCCC3)ccc2O[C@@H]1CN(C)Cc1ccc(Cl)c(Cl)c1`, the cytotoxicity call was “inactive”.

Take `CC(C)NC(=O)N(C)C[C@@H]1Oc2ccc(NC(=O)CCCN(C)C)cc2CC(=O)N([C@H](C)CO)C[C@@H]1C`: the cytotoxicity call was “inactive”.

On to `C[C@@H]1CN([C@H](C)CO)C(=O)Cc2cc(NC(=O)Nc3ccccc3)ccc2O[C@@H]1CN(C)Cc1ccc(Oc2ccccc2)cc1`, for which the cytotoxicity call is “active”.

As to `Cc1ccc(S(=O)(=O)Nc2ccc3c(c2)CC(=O)N([C@H](C)CO)C[C@@H](C)[C@H](CN(C)Cc2ccc(-c4ccccc4)cc2)O3)cc1`, the cytotoxicity call is “active”.

`CCCCCS(=O)(=O)CCCCCCCCCCn1c(-c2ccc(O)cc2)c(C)c2cc(O)ccc21`: the cytotoxicity call was “active”.

As for `COc1ccc(C(=O)O)cc1`, the cytotoxicity call was “inactive”.

For `CC1(C)OC(=O)C2(C(=O)O1)[C@@H](c1ccc(-c3ccc(-c4ccc(O)cc4)cc3)cc1)CC(=O)C[C@H]2c1ccccc1`, the cytotoxicity call was “inactive”.

`C[C@@H]1CN([C@H](C)CO)C(=O)Cc2cc(NC(=O)Nc3ccc(C(F)(F)F)cc3)ccc2O[C@H]1CN(C)Cc1ccc(-c2ccccc2)cc1`: the cytotoxicity call is “active”.

As to `C[C@@H]1CN([C@@H](C)CO)C(=O)c2cccc(NC(=O)c3nc4ccccc4s3)c2O[C@@H]1CN(C)S(=O)(=O)c1cn(C)cn1`, the cytotoxicity call is “inactive”.

Take `Cc1ccc(S(=O)(=O)Nc2ccc3c(c2)CC(=O)N([C@H](C)CO)C[C@H](C)[C@@H](CN(C)Cc2ccncc2)O3)cc1`: the cytotoxicity call was “inactive”.

Take `Cc1noc(C)c1NC(=O)Nc1ccc2c(c1)C(=O)N([C@@H](C)CO)C[C@H](C)[C@H](CN(C)Cc1ccc(C(=O)O)cc1)OCCCC[C@@H](C)O2`: the cytotoxicity call is “inactive”.

`C[C@@H]1CN([C@@H](C)CO)C(=O)c2c(c3ccccc3n2C)-c2ccccc2CO[C@@H]1CN(C)Cc1cccc(C(F)(F)F)c1`: the cytotoxicity call was “active”.

With `C[C@@H]1CN([C@@H](C)CO)C(=O)c2cc(NC(=O)NC3CCCCC3)ccc2O[C@H]1CN(C)C(=O)Nc1cccc2ccccc12`, the cytotoxicity call is “inactive”.

In the case of `Nc1ccc(CCNc2ncnc3c2ncn3[C@@H]2O[C@H](CO)[C@@H](O)[C@H]2O)cc1`, the cytotoxicity call is “inactive”.

On to `C[C@@H]1CN([C@H](C)CO)C(=O)c2cc(NS(=O)(=O)c3ccc(Cl)cc3)ccc2O[C@@H](C)CCCCO[C@H]1CN(C)Cc1ccc(Cl)c(Cl)c1`, for which the cytotoxicity call was “active”.

With `Cc1ccc(S(=O)(=O)Nc2ccc3c(c2)CC(=O)N([C@H](C)CO)C[C@@H](C)[C@H](CN(C)Cc2ccc(C(F)(F)F)cc2)O3)cc1`, the cytotoxicity call is “inactive”.

Turning to `Cn1nc(Cn2ccnc2)c2c1CN(CCO)C2`, the cytotoxicity call was “inactive”.

Consider `CCCNC(=O)Nc1ccc2c(c1)OC[C@@H](C)N(C(=O)C1CCOCC1)C[C@@H](C)[C@@H](OC)CN(C)C2=O`, for which the cytotoxicity call is “inactive”.

`C[C@H](CO)N1C[C@H](C)[C@@H](CN(C)C(=O)Nc2ccccc2)Oc2ccc(NC(=O)Nc3ccc(C(F)(F)F)cc3)cc2C1=O`: the cytotoxicity call is “inactive”.

`Cc1ccc(S(=O)(=O)N(C)C[C@@H]2Oc3ccc(NS(=O)(=O)c4cccs4)cc3CC(=O)N([C@@H](C)CO)C[C@H]2C)cc1`: the cytotoxicity call was “inactive”.

As to `C[C@H]1CN([C@@H](C)CO)C(=O)c2cc(NS(=O)(=O)c3cn(C)cn3)ccc2O[C@H]1CN(C)S(C)(=O)=O`, the cytotoxicity call is “inactive”.

`COc1ccc(NC(=O)N(C)C[C@@H]2OCCCC[C@@H](C)Oc3ccc(NC(=O)Cc4ccccc4)cc3C(=O)N([C@H](C)CO)C[C@H]2C)cc1`: the cytotoxicity call is “inactive”.

As for `C[C@@H]1CN([C@H](C)CO)C(=O)c2cc(NC(=O)Nc3ccc4c(c3)OCO4)ccc2O[C@@H](C)CCCCO[C@H]1CN(C)Cc1ccccc1`, the cytotoxicity call is “inactive”.

Consider `CCN(CC)CCOc1ccc2c(c1)C(=O)c1cc(OCCN(CC)CC)ccc1-2`, for which the cytotoxicity call was “inactive”.

On to `C[C@@H]1CN([C@@H](C)CO)C(=O)c2cc(NS(=O)(=O)c3cn(C)cn3)ccc2O[C@@H](C)CCCCO[C@H]1CN(C)C(=O)Nc1cccc2ccccc12`, for which the cytotoxicity call is “active”.
